Among all 96,000 compounds or so, about 20,000 (21%) were called active.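 Rule for the calls: active = CYP2C19 inhibition above a set limit at 5 µM in the primary screen (cut at about 50% in these data); inactive = the rest.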 The list is a sample of the results.
Each compound was assayed against Cytochrome P450 2C19 (Homo sapiens) (UniProt P33261) (assay: blockers of cytochrome P450 2C19 activity – biochemical, luminescence, ADME assay, primary screen (AID 778;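 note: plate controls were negative control wells for no effect and 2.5 mM tranylcypromine positive control for full effect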)). Conditions: CYP2C19 Supersomes, luciferin-H EGE luminescence, 30 min; at 5 µM; stronger effect = higher value.
Cytochrome P450 2C19 (Homo sapiens), sequence (P33261 whole entry, looked up): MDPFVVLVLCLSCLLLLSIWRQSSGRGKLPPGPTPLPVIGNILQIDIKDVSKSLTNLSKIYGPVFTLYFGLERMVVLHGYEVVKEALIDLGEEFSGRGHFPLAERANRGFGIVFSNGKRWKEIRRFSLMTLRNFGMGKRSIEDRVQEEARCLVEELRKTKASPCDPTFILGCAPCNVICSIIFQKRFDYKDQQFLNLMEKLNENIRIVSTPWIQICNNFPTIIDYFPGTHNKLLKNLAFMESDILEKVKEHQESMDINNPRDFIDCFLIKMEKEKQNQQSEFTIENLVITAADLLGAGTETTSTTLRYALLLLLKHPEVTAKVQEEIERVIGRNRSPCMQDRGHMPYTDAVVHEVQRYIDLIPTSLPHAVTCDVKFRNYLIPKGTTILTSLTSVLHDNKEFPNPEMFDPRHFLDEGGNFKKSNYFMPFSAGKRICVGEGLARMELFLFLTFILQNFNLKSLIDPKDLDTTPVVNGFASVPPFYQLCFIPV

inhibition, inactive:
COc1ccc(N2CCN(Cc3cc(=O)oc4ccc5ccccc5c34)CC2)cc1 12.4%
Cc1nn(C)cc1/C=N/NC(=O)c1sc2ccccc2c1Cl 37.3%
CCOC(=O)C(CC)Sc1ncnc2c1nnn2-c1ccc(F)cc1 (stereo not given) 10.5%
CCCCc1nnc(NC(=O)CS(=O)(=O)Cc2ccccc2)s1 8%
Cc1nc2ccc(C(=O)O)cc2[nH]1 -2.4%
CCc1ccc(N2CC(C(=O)NC3=NCCS3)CC2=O)cc1 (stereo not given) -1.1%
O=C(c1cccc(C(=O)N2CCc3ccccc32)n1)N1CCc2ccccc21 12.3%
Cc1nc(NC(CC(C)C)C(=O)O)c2nc(C)oc2n1 (stereo not given) -8.5%
COC(C)(C)[C@]12CC(O)(C(C)C)ON1[C@H]1CCCCC1N2O (stereo not given in full) 7%
O=C(NC1CCc2ccccc21)C12CN(Cc3ccccc3)CC1C(c1cccc([N+](=O)[O-])c1)=NO2 (stereo not given) 14.2%
Cc1cc(Cl)c(S(=O)(=O)NCc2cccnc2)cc1OCC(N)=O -7.3%
O=C(C1CCCO1)N1CCC(c2nc3ccccc3[nH]2)CC1 (stereo not given) 20.9%
ON=C1/C(=N\O)CC2(C/C1=N/O)OCCO2 -10.5%
O=C(CS(=O)(=O)Cc1ccccc1)Nc1cccnc1 6.9%
CCOP1(=O)C=C(C(C)(C)C)OC1c1ccc(F)cc1 (stereo not given) 15.6%
COc1ccc(S(=O)(=O)N2CCOCC2)cc1C(=O)Nc1nc2ccccc2s1 0.4%
CCOc1ccc(S(=O)(=O)N(CC(=O)O)c2ccccc2)cc1 2.3%
Cn1cc(S(=O)(=O)N2CCN(c3ccc(F)cc3)CC2)c(=O)n(C)c1=O 26.4%
O=C(O)C1CCCN(S(=O)(=O)c2cccc3cccnc23)C1 (stereo not given) -11.3%
COc1cccc(CNc2nc3nc4c(c(=O)n3[nH]2)CCC4)c1 -17.3%
CCCS(=O)(=O)N1CCCC(C(=O)N2CCN(c3ccccc3)CC2)C1 (stereo not given) -4.5%
COc1ccc(OC)c2[nH]c(=O)c(CCNC(=O)C(C)(C)C)cc12 13.1%
O=C(O)CC(c1ccccc1)n1cnnn1 (stereo not given) -12.4%
Cc1cc(=O)oc2cc(OC(C)C(=O)Nc3ccc(N4CCOCC4)cc3)ccc12 (stereo not given) 27.5%
CC1(C)CC(=O)C2=C(C1)N=C1SCCC(=O)N1C2c1ccc(C(F)(F)F)cc1 (stereo not given) 1.9%
COc1ccc(-c2csc(N3CCN(Cc4ccc5c(c4)OCO5)CC3)n2)cc1 -20.9%
CCOC(=O)c1c(NC(=O)CSc2nnc(CN3CCOCC3)n2C)sc2c1CCCC2 48.7%
CCc1nc(Nc2ccc3nccnc3c2)c2oc3ccccc3c2n1 -11.6%
c1n[nH]c(NCc2ccc3c(c2)OCO3)n1 -7.6%
COC(=O)c1c(CCl)noc1C(=O)NC(C)C 10.5%
COc1ccc(NC(=O)Nc2cccc3cccnc23)cc1 31%
CCCCNC(=O)C1CCCN(S(=O)(=O)c2ccc(S(=O)(=O)NCC(C)C)cc2)C1 (stereo not given) 6.5%
CSCCC(NC(=O)C1CCC(C)CC1)C(=O)NCc1ccco1 (stereo not given) 8.2%
CC(=O)Nc1ccn(Cc2c(F)cccc2Cl)n1 48.9%
Cc1cnc(NC(=O)CSc2c(Cl)cccc2Cl)s1 -7.1%
Cc1cc(-c2cccs2)nc(-n2cccc2)n1 4.9%
CCCS(=O)(=O)N1CCCC(C(=O)NCc2ccco2)C1 (stereo not given) -10.8%
COc1ccccc1Nc1ncnc2c1oc1ccccc12 30.1%
CC/S(CC1CC1(Cl)Cl)=N\S(=O)(=O)c1ccc(C)cc1 (stereo not given) 9.6%
Cc1noc(/C=C/N(C)C)c1S(=O)(=O)N1CCCC(C(=O)NCc2ccco2)C1 (stereo not given) 39.6%
S=C1SCN(CCN2CCOCC2)CN1Cc1ccccc1 25.3%

inhibition, active:
O=C(Nc1ccccc1)N(Cc1cccnc1)Cc1ccco1 76.4%
COCCN1C(=O)c2oc3c(C)cc(C)cc3c(=O)c2C1c1cccc(O)c1 (stereo not given) 70.6%
Cc1ccc(NC(=O)Cn2nc(C)c3ccccc3c2=O)c(C)c1 56.1%
COc1ccc(-c2nc3ccccc3n2CCC(C)C)cc1OC 61.3%
NC(=O)C1(N2CCCCC2)CCN(C(=S)Nc2ccc(Cl)cc2)CC1 70.7%
Cc1ccc(/C=N/NC(=O)Cn2nc(C)c(Br)c2C)o1 50.5%
O=C(NCc1cccnc1)c1cn(-c2ccccc2)nc1-c1cccs1 89.6%
N#C/C(=C1\CCCN1)c1nc(-c2ccccc2)cs1 54.2%
Cc1onc(-c2ccccc2)c1C(=O)Nc1ccccc1C#N 86.7%
